Our source for the growth inhibition values is PubChem BioAssay (NCI).

Compounds without any hit were thinned out: in the full panel of roughly 79,000, 15% have a hit. Active and inactive are the calls of the source. Rule as the data show it: active = growth inhibition above about 70%; inactive = the rest.

The nature of the first experiment: NCI Yeast Anticancer Drug Screen. Data for the wt2 strain (AID 169).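 Also: 0% = growth of vehicle-treated yeast cultures.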 The settings on record: S. cerevisiae wt2 strain growth inhibition; at 1.2 µM; active compounds read high. Put shortly:
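Genetically defined yeast strains from a DNA-repair/cell-cycle panel were used. Compound-exposed yeast growth was measured, and the inhibition was calculated relative to vehicle treatment.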
Consider `COc1ccc2nc(N/N=C/c3sccc3C)cc(C)c2c1`, for which the growth inhibition was 18% (inactive).
On the same count and under the same terms, the figure for `O=C(O)/C=C\C(=O)NNc1ccc(Br)cc1` is 13% (inactive); for `S=c1[nH]nc(Cc2ccccc2)c(=S)[nH]1` it is -40% (inactive); for `COc1ccc2nc3cccc([N+](=O)[O-])c3c(NCCCO)c2c1` it is 6% (inactive).
Still for that read-out and setting: to `Cc1ccc(N(C=O)c2c([N+](=O)[O-])cc([N+](=O)[O-])c3c2=[N+]([O-])CN=3)cc1` belongs 9% (inactive).
For the compound `COc1ccc(C(=O)OCCc2ccccc2)cc1`, the growth inhibition was -6% (inactive).
On the same count and under the same terms, to `COc1ccc(C(=O)NCCN(C)C)c2nc3ccccc3cc12` belongs -16% (inactive); to `NCC(O)CSCc1ccc(Cl)cc1` (configuration not stated), -6% (inactive); to `CN(C)/N=N/c1nc[nH]c1C(N)=O`, -5% (inactive).
On the same count and under the same terms, to `O=c1[nH]c(=O)n(CCCO)cc1F` belongs 3% (inactive).
The same measure, in the same setting: to `COc1ccc(/C(=N/O)c2ccccc2C2=Nc3ccccc3C(NCc3ccccc3)O2)cc1C` (configuration not stated) belongs -1% (inactive).
`CCCC(=O)OC(OC(=O)CCC)c1ccc([N+](=O)[O-])o1`: the growth inhibition is -3% (inactive).
Same read-out and setting: the figure for `O=C(/C(=C/c1ccccc1)CBr)c1ccccc1` is 4% (inactive); for `O=C(Cc1ccccc1F)NC1=C(Cl)C(=O)c2ccccc2C1=O` it is -9% (inactive).
For `Cc1cccc(N2CCN(C(=O)/C(=C/c3ccccc3)NC(=O)c3ccccc3)CC2)c1`, the growth inhibition is -2% (inactive).
Turning to `c1cc(Nc2ccc3c(c2)OCO3)c2cc(C3CCCCC3)ccc2n1`, the growth inhibition is 0% (inactive).
Same read-out and setting: the figure for `COc1cc(NCCCCCNC(C)C)c2ncccc2c1Cl` is -2% (inactive).
Same read-out and setting: to `COc1ccc2cc(CN3CCC(C4CCN(Cc5ccc6cc(OC)ccc6c5)CC4)CC3)ccc2c1` belongs 0% (inactive); to `CC(=O)O/N=C/c1c2ccccc2cc2ccccc12`, -1% (inactive); to `CC[C@@]1(OC(=O)CN(C)C)C(=O)OCc2c1cc1n(c2=O)Cc2cc3ccccc3nc2-1`, -1% (inactive).
On the same count and under the same terms, the figure for `CCCCCCC(CCl)c1sc(-c2csc(CCNC(=O)OC(C)(C)C)n2)nc1C(=O)OC` (configuration not stated) is -3% (inactive); for `CCOC(=O)C1=C(C)NC(C)=C(C(=O)OCC)C1c1cccc([N+](=O)[O-])c1` it is -43% (inactive); for `Cc1ccc2c(/C=C/c3ccc(N(C)C)cc3)ccnc2c1C` it is -12% (inactive).
In the case of `O=C1C(Br)=CC(Br)(Br)C=C1Br`, the growth inhibition was -9% (inactive).

The experiment is the same for the next values; noted with them: S. cerevisiae wt2 strain growth inhibition; at 3.7 µM; active compounds read high.
In the case of `COc1ccc2nc(N/N=C/c3sccc3C)cc(C)c2c1`, the growth inhibition was 4% (inactive).
Still for that read-out and setting: to `O=C(O)/C=C\C(=O)NNc1ccc(Br)cc1` belongs 99% (active); to `S=c1[nH]nc(Cc2ccccc2)c(=S)[nH]1`, -1% (inactive).
Same read-out and setting: to `COc1ccc2nc3cccc([N+](=O)[O-])c3c(NCCCO)c2c1` belongs 33% (inactive).
Same read-out and setting: to `Cc1ccc(N(C=O)c2c([N+](=O)[O-])cc([N+](=O)[O-])c3c2=[N+]([O-])CN=3)cc1` belongs 17% (inactive).
With `COc1ccc(C(=O)OCCc2ccccc2)cc1`, the growth inhibition is -9% (inactive).
Consider `COc1ccc(C(=O)NCCN(C)C)c2nc3ccccc3cc12`, for which the growth inhibition was -8% (inactive).
Same read-out and setting: to `NCC(O)CSCc1ccc(Cl)cc1` (configuration not stated) belongs -9% (inactive); to `CN(C)/N=N/c1nc[nH]c1C(N)=O`, -1% (inactive); to `O=c1[nH]c(=O)n(CCCO)cc1F`, -6% (inactive).
Still for that read-out and setting: to `COc1ccc(/C(=N/O)c2ccccc2C2=Nc3ccccc3C(NCc3ccccc3)O2)cc1C` (configuration not stated) belongs -3% (inactive); to `CCCC(=O)OC(OC(=O)CCC)c1ccc([N+](=O)[O-])o1`, -3% (inactive).
Same read-out and setting: the figure for `O=C(/C(=C/c1ccccc1)CBr)c1ccccc1` is 14% (inactive); for `O=C(Cc1ccccc1F)NC1=C(Cl)C(=O)c2ccccc2C1=O` it is 3% (inactive).
For the compound `Cc1cccc(N2CCN(C(=O)/C(=C/c3ccccc3)NC(=O)c3ccccc3)CC2)c1`, the growth inhibition is 6% (inactive).
Still for that read-out and setting: the figure for `c1cc(Nc2ccc3c(c2)OCO3)c2cc(C3CCCCC3)ccc2n1` is -1% (inactive); for `COc1cc(NCCCCCNC(C)C)c2ncccc2c1Cl` it is -1% (inactive).
`COc1ccc2cc(CN3CCC(C4CCN(Cc5ccc6cc(OC)ccc6c5)CC4)CC3)ccc2c1`: the growth inhibition is 15% (inactive).
Take `CC(=O)O/N=C/c1c2ccccc2cc2ccccc12`: the growth inhibition is -1% (inactive).
Same read-out and setting: to `CC[C@@]1(OC(=O)CN(C)C)C(=O)OCc2c1cc1n(c2=O)Cc2cc3ccccc3nc2-1` belongs 10% (inactive); to `CCCCCCC(CCl)c1sc(-c2csc(CCNC(=O)OC(C)(C)C)n2)nc1C(=O)OC` (configuration not stated), -5% (inactive).
As to `CCOC(=O)C1=C(C)NC(C)=C(C(=O)OCC)C1c1cccc([N+](=O)[O-])c1`, the growth inhibition was -44% (inactive).
Same read-out and setting: to `Cc1ccc2c(/C=C/c3ccc(N(C)C)cc3)ccnc2c1C` belongs -45% (inactive); to `O=C1C(Br)=CC(Br)(Br)C=C1Br`, -11% (inactive).

Still in this experiment, the particulars now being: S. cerevisiae wt2 strain growth inhibition; at 11.0 µM; active compounds read high.
As for `COc1ccc2nc(N/N=C/c3sccc3C)cc(C)c2c1`, the growth inhibition was 27% (inactive).
Same read-out and setting: the figure for `O=C(O)/C=C\C(=O)NNc1ccc(Br)cc1` is 99% (active); for `S=c1[nH]nc(Cc2ccccc2)c(=S)[nH]1` it is 62% (inactive); for `COc1ccc2nc3cccc([N+](=O)[O-])c3c(NCCCO)c2c1` it is 88% (active).
For `Cc1ccc(N(C=O)c2c([N+](=O)[O-])cc([N+](=O)[O-])c3c2=[N+]([O-])CN=3)cc1`, the growth inhibition is 46% (inactive).
Regarding `COc1ccc(C(=O)OCCc2ccccc2)cc1`, the growth inhibition was -3% (inactive).
Same read-out and setting: to `COc1ccc(C(=O)NCCN(C)C)c2nc3ccccc3cc12` belongs -15% (inactive); to `NCC(O)CSCc1ccc(Cl)cc1` (configuration not stated), -4% (inactive).
For the compound `CN(C)/N=N/c1nc[nH]c1C(N)=O`, the growth inhibition is -2% (inactive).
Same read-out and setting: the figure for `O=c1[nH]c(=O)n(CCCO)cc1F` is -14% (inactive).
`COc1ccc(/C(=N/O)c2ccccc2C2=Nc3ccccc3C(NCc3ccccc3)O2)cc1C` (configuration not stated): the growth inhibition is 0% (inactive).
For `CCCC(=O)OC(OC(=O)CCC)c1ccc([N+](=O)[O-])o1`, the growth inhibition was -3% (inactive).
The same measure, in the same setting: the figure for `O=C(/C(=C/c1ccccc1)CBr)c1ccccc1` is 62% (inactive).
For the compound `O=C(Cc1ccccc1F)NC1=C(Cl)C(=O)c2ccccc2C1=O`, the growth inhibition was -8% (inactive).
Still for that read-out and setting: the figure for `Cc1cccc(N2CCN(C(=O)/C(=C/c3ccccc3)NC(=O)c3ccccc3)CC2)c1` is 1% (inactive); for `c1cc(Nc2ccc3c(c2)OCO3)c2cc(C3CCCCC3)ccc2n1` it is -2% (inactive); for `COc1cc(NCCCCCNC(C)C)c2ncccc2c1Cl` it is 0% (inactive).
The same measure, in the same setting: the figure for `COc1ccc2cc(CN3CCC(C4CCN(Cc5ccc6cc(OC)ccc6c5)CC4)CC3)ccc2c1` is 7% (inactive); for `CC(=O)O/N=C/c1c2ccccc2cc2ccccc12` it is -2% (inactive).
On the same count and under the same terms, the figure for `CC[C@@]1(OC(=O)CN(C)C)C(=O)OCc2c1cc1n(c2=O)Cc2cc3ccccc3nc2-1` is 28% (inactive).
For `CCCCCCC(CCl)c1sc(-c2csc(CCNC(=O)OC(C)(C)C)n2)nc1C(=O)OC` (configuration not stated), the growth inhibition was -5% (inactive).
Same read-out and setting: the figure for `CCOC(=O)C1=C(C)NC(C)=C(C(=O)OCC)C1c1cccc([N+](=O)[O-])c1` is -13% (inactive); for `Cc1ccc2c(/C=C/c3ccc(N(C)C)cc3)ccnc2c1C` it is -4% (inactive); for `O=C1C(Br)=CC(Br)(Br)C=C1Br` it is 51% (inactive).
